PubChem BioAssay (EPA / NIEHS)
Records with an inconclusive call do not appear. Active and inactive are the calls of the source. Rule for the calls, unless noted: active = hit-call score of the fitted dose curve at least 0.9, where 1 is the maximum; inconclusive = response in the unintended direction; inactive = score below 0.9.

Experiments:
[1] = molecular target: X-box-binding protein 1 (Homo sapiens) (UniProt P17861); experiment: ATG_Xbp1_CIS: Attagene CIS-FACTORIAL HepG2 Assay for human X-box Binding Protein 1 (XBP1) (AID 2282972; active = hit-call score of the fitted dose curve at least 0.9, where 1 is the maximum; inactive = score below 0.9); conditions: HepG2 XBP1 cis-element reporter, Attagene multiplex; actives raise or lower the signal
X-box-binding protein 1 (Homo sapiens), sequence (P17861 whole entry, looked up): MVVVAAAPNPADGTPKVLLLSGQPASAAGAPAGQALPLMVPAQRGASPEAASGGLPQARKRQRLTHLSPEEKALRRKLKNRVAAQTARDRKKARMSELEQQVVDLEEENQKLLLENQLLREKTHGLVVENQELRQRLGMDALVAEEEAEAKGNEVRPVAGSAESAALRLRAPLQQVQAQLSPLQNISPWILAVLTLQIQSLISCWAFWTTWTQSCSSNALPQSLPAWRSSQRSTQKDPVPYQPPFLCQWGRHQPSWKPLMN
Outline: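 After a 24-hour chemical exposure of HepG2 cells carrying cis-regulated reporters, reporter mRNA levels are assessed. Quantification uses RT-PCR, 6-FAM labelling and capillary electrophoresis. Gain- or loss-of-signal is fitted against DMSO.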

[2] = ATG_GAL4_TRANS: Attagene TRANS-FACTORIAL HepG2 Assay for GAL4 (Internal Marker) (AID 2282976); conditions: HepG2 Attagene TRANS GAL4 internal marker reporter
Outline: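 Background-control readout: GAL4-UAS reporter transcript in transiently transfected HepG2 cells after 24 h compound exposure. Measured by RT-PCR, 6-FAM primer extension, HpaI digest and capillary electrophoresis; gain-of-signal fit versus DMSO.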

[3] = molecular target: Estrogen-related receptor gamma (Homo sapiens) (UniProt P62508); experiment: ATG_ERRg_TRANS: Attagene TRANS-FACTORIAL HepG2 Assay for human Estrogen-Related Receptor gamma (ERRg) (AID 2282977); conditions: HepG2 Attagene TRANS reporter, ERRg transactivation;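 note: hits increase reporter signal over DMSO so potencies reflect activators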
Estrogen-related receptor gamma (Homo sapiens), sequence (P62508 whole entry, looked up, the tested form may be a part): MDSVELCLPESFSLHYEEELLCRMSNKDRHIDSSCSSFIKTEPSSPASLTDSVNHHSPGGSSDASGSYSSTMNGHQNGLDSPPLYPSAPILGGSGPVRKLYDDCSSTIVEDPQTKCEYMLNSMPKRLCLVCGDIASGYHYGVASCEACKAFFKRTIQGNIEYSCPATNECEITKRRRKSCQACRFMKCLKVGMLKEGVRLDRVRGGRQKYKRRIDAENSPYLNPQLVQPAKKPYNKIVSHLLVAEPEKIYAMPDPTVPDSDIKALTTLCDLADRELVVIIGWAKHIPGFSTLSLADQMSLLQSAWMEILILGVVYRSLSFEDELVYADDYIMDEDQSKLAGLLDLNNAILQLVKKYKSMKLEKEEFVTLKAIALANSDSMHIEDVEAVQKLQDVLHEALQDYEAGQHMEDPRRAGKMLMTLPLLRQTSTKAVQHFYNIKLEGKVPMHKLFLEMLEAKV
Outline: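 HepG2 cells transiently transfected with multiplexed GAL4-UAS reporter units driven by chimeric NR-Gal4 proteins; 24 h exposure. Reporter mRNA quantified by RT-PCR, fluorescent labelling, HpaI digestion and capillary electrophoresis; gain of signal vs DMSO.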

[4] = molecular target: Glucocorticoid receptor (Homo sapiens) (UniProt P04150); experiment: ATG_GR_TRANS: Attagene TRANS-FACTORIAL HepG2 Assay for human Glucocorticoid Receptor (GR) (AID 2282978); conditions: HepG2 Attagene TRANS GR reporter, mRNA transcription;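 note: activators score as hits since higher reporter transcript over DMSO is fitted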
Glucocorticoid receptor (Homo sapiens), sequence (P04150 whole entry, looked up, the tested form may be a part): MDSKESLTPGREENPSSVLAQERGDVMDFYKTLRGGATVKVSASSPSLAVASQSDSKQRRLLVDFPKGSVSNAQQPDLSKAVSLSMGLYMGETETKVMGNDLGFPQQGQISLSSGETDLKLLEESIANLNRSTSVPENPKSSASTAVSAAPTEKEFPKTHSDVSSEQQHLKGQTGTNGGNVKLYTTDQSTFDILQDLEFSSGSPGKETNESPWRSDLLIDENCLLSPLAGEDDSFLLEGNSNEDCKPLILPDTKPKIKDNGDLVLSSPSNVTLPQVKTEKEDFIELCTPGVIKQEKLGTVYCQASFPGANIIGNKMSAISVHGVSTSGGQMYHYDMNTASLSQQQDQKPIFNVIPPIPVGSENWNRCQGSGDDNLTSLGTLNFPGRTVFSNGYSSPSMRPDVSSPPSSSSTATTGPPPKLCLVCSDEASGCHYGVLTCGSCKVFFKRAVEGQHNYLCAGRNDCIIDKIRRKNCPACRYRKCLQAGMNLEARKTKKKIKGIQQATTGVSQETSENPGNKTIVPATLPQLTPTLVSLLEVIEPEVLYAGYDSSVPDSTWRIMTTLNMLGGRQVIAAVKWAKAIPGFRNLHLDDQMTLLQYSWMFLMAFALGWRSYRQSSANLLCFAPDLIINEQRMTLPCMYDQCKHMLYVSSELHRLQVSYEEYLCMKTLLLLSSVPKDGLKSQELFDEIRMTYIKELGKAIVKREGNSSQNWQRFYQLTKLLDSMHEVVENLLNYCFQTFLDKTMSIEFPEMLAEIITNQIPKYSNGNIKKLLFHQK
Outline: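 HepG2 cells transiently transfected with multiplexed reporter units in which chimeric NR-GAL4 proteins drive GAL4-UAS reporters; 24 h compound exposure. Reporter mRNA measured by RT-PCR, 6-FAM labelling, HpaI digestion and capillary electrophoresis; gain-of-signal fitted versus DMSO.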

[5] = molecular target: Oxysterols receptor LXR-alpha (Homo sapiens) (UniProt Q13133); experiment: ATG_LXRa_TRANS: Attagene TRANS-FACTORIAL HepG2 Assay for human Liver X Receptor alpha (LXRa) (AID 2282980); conditions: HepG2 Attagene TRANS reporter, LXRa transactivation
Oxysterols receptor LXR-alpha (Homo sapiens), sequence (Q13133 whole entry, looked up, the tested form may be a part): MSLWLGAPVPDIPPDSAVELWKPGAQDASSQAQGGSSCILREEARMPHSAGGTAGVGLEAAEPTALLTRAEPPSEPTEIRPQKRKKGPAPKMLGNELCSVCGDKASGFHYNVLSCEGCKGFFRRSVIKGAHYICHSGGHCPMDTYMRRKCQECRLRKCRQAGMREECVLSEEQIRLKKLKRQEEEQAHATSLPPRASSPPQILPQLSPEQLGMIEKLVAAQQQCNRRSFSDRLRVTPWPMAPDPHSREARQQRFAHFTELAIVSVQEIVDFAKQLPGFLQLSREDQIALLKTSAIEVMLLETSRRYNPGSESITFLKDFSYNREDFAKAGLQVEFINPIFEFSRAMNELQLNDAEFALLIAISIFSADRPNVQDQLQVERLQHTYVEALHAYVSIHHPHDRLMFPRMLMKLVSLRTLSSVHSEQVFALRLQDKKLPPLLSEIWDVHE
Outline: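 HepG2 cells transiently transfected with GAL4-UAS reporter units for chimeric NR-Gal4 proteins, exposed to chemicals for 24 h. Reporter mRNA quantified by RT-PCR and capillary electrophoresis; gain of signal fitted relative to DMSO.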

[6] = molecular target: Oxysterols receptor LXR-beta (Homo sapiens) (UniProt P55055); experiment: ATG_LXRb_TRANS: Attagene TRANS-FACTORIAL HepG2 Assay for human Liver X Receptor beta (LXRb) (AID 2282981); conditions: HepG2 Attagene TRANS GAL4-LXRb reporter, mRNA
Oxysterols receptor LXR-beta (Homo sapiens), sequence (P55055 whole entry, looked up, the tested form may be a part): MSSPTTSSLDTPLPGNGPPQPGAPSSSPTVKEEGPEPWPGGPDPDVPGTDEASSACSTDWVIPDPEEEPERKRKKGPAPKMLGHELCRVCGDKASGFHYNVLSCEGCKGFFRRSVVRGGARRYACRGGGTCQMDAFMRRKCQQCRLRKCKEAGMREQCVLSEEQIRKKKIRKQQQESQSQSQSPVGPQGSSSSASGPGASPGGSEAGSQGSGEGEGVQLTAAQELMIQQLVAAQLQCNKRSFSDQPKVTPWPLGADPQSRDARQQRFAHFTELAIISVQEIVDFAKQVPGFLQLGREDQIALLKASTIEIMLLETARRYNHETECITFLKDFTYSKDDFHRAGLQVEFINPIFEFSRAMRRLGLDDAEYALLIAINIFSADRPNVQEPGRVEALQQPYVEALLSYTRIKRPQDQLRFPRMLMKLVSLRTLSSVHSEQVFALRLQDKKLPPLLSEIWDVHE
Outline: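 HepG2 cells transiently transfected with GAL4-UAS reporter units for chimeric NR-Gal4 proteins, dosed for 24 h. Reporter transcripts measured by RT-PCR and capillary electrophoresis; gain-of-signal fitting relative to DMSO.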

[7] = molecular target: Hepatocyte nuclear factor 4-alpha (Homo sapiens) (UniProt P41235); experiment: ATG_HNF4a_TRANS: Attagene TRANS-FACTORIAL HepG2 Assay for human Hepatocyte Nuclear Factor 4 alpha (HNF4a) (AID 2282982); conditions: HepG2 HNF4a transactivation reporter, mRNA readout
Hepatocyte nuclear factor 4-alpha (Homo sapiens), sequence (P41235 whole entry, looked up, the tested form may be a part): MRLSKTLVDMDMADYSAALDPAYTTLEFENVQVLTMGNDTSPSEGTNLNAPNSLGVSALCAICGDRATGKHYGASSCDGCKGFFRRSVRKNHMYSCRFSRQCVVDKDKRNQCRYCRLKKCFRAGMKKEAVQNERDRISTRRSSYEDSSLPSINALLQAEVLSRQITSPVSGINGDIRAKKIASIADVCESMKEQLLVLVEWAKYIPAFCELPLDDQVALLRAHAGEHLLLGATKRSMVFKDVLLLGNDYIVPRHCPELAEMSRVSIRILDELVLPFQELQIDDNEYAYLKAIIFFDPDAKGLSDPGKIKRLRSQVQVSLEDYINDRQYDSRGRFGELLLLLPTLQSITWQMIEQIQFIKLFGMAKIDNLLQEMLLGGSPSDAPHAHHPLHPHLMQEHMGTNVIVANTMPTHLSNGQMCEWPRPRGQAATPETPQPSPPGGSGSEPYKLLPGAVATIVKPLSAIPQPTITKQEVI
Outline: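 HepG2 cells transiently transfected with HNF4a-Gal4 chimera and GAL4-UAS reporter units, dosed for 24 h. Reporter mRNA measured by RT-PCR, fluorescent primer extension and capillary electrophoresis; gain-of-signal fitted relative to DMSO.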

[8] = ATG_M_19_TRANS: Attagene TRANS-FACTORIAL HepG2 Assay for M19 Transcription Factor (Internal Marker) (AID 2282974); conditions: HepG2 Attagene TRANS-FACTORIAL M19 internal marker reporter
Outline: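 HepG2 cells transiently transfected with multiple GAL4-UAS reporter transcription units were exposed to chemicals for 24 h. Reporter mRNA was read by RT-PCR, 6-FAM primer extension, HpaI digestion and capillary electrophoresis; gain of signal fitted relative to DMSO.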

[9] = molecular target: Bile acid receptor (Homo sapiens) (UniProt Q96RI1); experiment: ATG_FXR_TRANS: Attagene TRANS-FACTORIAL HepG2 Assay for Farnesoid X Receptor (FXR) (AID 2282979); conditions: HepG2 Attagene TRANS FXR-GAL4 reporter transcription;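 note: hits raise reporter mRNA above DMSO so AC50 marks FXR activation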
Bile acid receptor (Homo sapiens), sequence (Q96RI1 whole entry, looked up, the tested form may be a part): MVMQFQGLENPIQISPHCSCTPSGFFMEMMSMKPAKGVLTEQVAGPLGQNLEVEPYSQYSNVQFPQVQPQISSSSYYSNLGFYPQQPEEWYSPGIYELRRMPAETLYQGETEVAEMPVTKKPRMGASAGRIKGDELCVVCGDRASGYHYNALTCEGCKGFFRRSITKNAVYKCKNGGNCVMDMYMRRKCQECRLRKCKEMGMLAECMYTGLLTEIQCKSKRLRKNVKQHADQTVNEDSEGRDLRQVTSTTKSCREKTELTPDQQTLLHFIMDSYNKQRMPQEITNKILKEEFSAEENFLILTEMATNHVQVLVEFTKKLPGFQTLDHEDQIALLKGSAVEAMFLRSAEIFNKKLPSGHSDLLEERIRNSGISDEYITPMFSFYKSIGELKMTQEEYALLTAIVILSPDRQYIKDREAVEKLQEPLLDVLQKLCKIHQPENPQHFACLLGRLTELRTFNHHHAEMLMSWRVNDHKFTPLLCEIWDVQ
Outline: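 HepG2 cells were transiently transfected with GAL4-UAS reporters driven by chimeric NR-Gal4 proteins and dosed for 24 h. Reporter mRNA was quantified by RT-PCR, fluorescent labelling, HpaI digestion and capillary electrophoresis, with gain of signal scored versus DMSO.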

With CCc1ccccc1C the outcome [1] was “inactive”, the outcome [2] was “inactive” and the outcome [3] was “inactive”. The outcome [4] was “inactive”, the outcome [5] was “inactive” and the outcome [6] was “inactive”. The outcome [7] was “inactive”.

With O=C/C=C/c1ccccc1 the outcome [1] was “inactive”, the outcome [8] was “inactive” and the outcome [4] was “inactive”. The outcome [5] was “inactive”, the outcome [6] was “inactive” and the outcome [7] was “inactive”.

For OCc1ccco1, the outcome [3] was “inactive”.

For O=C1CCCN1, the outcome [8] was “inactive”, the outcome [2] was “inactive” and the outcome [5] was “inactive”.

With ClC(Cl)=C(Cl)C(Cl)=C(Cl)Cl the outcome [5] was “inactive”, the outcome [6] was “inactive” and the outcome [7] was “inactive”.

In the case of O=C(O)C(Cl)(Cl)Cl, the outcome [2] is reported as “inactive”, the outcome [5] is reported as “inactive” and the outcome [6] is reported as “inactive”. For the same compound, the outcome [7] was “inactive”.

For CCCCCCCCc1ccc(O)cc1, the outcome [2] was “inactive”, the outcome [6] was “inactive” and the outcome [7] was “inactive”.

With O=C(O)C(F)(F)C(F)(F)C(F)(F)C(F)(F)C(F)(F)C(F)(F)F the outcome [8] was “inactive”, the outcome [2] was “inactive” and the outcome [6] was “inactive”. For the same compound, the outcome [7] was “inactive”.

For C1CCC(NC2CCCCC2)CC1, the outcome [8] was “inactive” and the outcome [5] was “inactive”.

With CC(Br)C(=O)O (configuration not stated) the outcome [8] was “inactive”, the outcome [2] was “inactive” and the outcome [7] was “inactive”.

With Cc1ccc(N)cc1Cl the outcome [5] was “inactive” and the outcome [6] was “inactive”.

With [O-][Cl+2]([O-])O the outcome [2] was “inactive”, the outcome [5] was “inactive” and the outcome [6] was “inactive”. For the same compound, the outcome [7] was “inactive”.

In the case of O=C(Cc1ccccc1)c1ccccc1, the outcome [8] is reported as “inactive” and the outcome [4] is reported as “inactive”.

With ClCc1ccccn1 the outcome [6] was “inactive” and the outcome [7] was “inactive”.

In the case of CC(C)(c1ccc(OCC2CO2)cc1)c1ccc(OCC2CO2)cc1 (configuration not stated), the outcome [8] is reported as “inactive”, the outcome [2] is reported as “inactive” and the outcome [6] is reported as “inactive”.

For ClC1=C(Cl)[C@]2(Cl)[C@@H]3[C@@H](Cl)[C@@H](Cl)C[C@@H]3[C@@]1(Cl)C2(Cl)Cl, the outcome [2] was “inactive”, the outcome [4] was “inactive” and the outcome [5] was “inactive”. For the same compound, the outcome [6] was “inactive”.

In the case of Nc1ccc(-c2ccc(N)c(Cl)c2)cc1Cl, the outcome [1] is reported as “inactive”, the outcome [6] is reported as “inactive” and the outcome [7] is reported as “inactive”.

In the case of CCOP(OCC)OCC, the outcome [2] is reported as “inactive”, the outcome [5] is reported as “inactive” and the outcome [6] is reported as “inactive”. The outcome [7] was “inactive”.

In the case of O=C(O)Cc1ccccc1, the outcome [1] is reported as “inactive” and the outcome [7] is reported as “inactive”.

In the case of O=[N+]([O-])c1c(Cl)c(Cl)cc(Cl)c1Cl, the outcome [8] is reported as “inactive” and the outcome [3] is reported as “inactive”.

With CC(C)OC(=O)Nc1ccccc1 the outcome [3] was “inactive” and the outcome [6] was “inactive”.

In the case of O=CC=O, the outcome [4] is reported as “inactive” and the outcome [7] is reported as “inactive”.

In the case of C(=NC1CCCCC1)=NC1CCCCC1, the outcome [8] is reported as “inactive”, the outcome [3] is reported as “inactive” and the outcome [5] is reported as “inactive”. For the same compound, the outcome [7] was “inactive”.

For C=C(C)C(=O)[O][Sn]([CH2]CCC)([CH2]CCC)[CH2]CCC, the AC50 [1] was 608 nM (active) and the outcome [7] was “inactive”.

With CCCCCCCCC(=O)NCc1ccc(O)c(OC)c1 the outcome [1] was “inactive” and the outcome [7] was “inactive”.

With COc1ccccc1OC the outcome [3] was “inactive”, the outcome [5] was “inactive” and the outcome [6] was “inactive”. The outcome [7] was “inactive”.

For CCC[CH2][Sn]([CH2]CCC)([CH2]CCC)[O]C(=O)c1ccccc1, the outcome [2] was “inactive”, the outcome [6] was “inactive” and the AC50 [7] was 638 nM (active).

With Nc1cccc2ccccc12 the outcome [8] was “inactive” and the outcome [6] was “inactive”.

In the case of CN(CCCC(=O)c1cccnc1)N=O, the outcome [4] is reported as “inactive”, the outcome [5] is reported as “inactive” and the outcome [7] is reported as “inactive”.

With C[C@@H]1C[C@@H]([C@H](O)CC2CC(=O)NC(=O)C2)C(=O)[C@@H](C)C1 the outcome [3] was “inactive”, the outcome [5] was “inactive” and the outcome [6] was “inactive”. For the same compound, the outcome [7] was “inactive”.

With CN(C)N=O the outcome [2] was “inactive”, the outcome [6] was “inactive” and the outcome [7] was “inactive”.

For Cc1cc(Cl)ccc1O[C@H](C)C(=O)O, the outcome [1] was “inactive” and the outcome [7] was “inactive”.

In the case of CCc1ccccc1N, the outcome [8] is reported as “inactive”, the outcome [2] is reported as “inactive” and the outcome [5] is reported as “inactive”. For the same compound, the outcome [6] was “inactive” and the outcome [7] was “inactive”.

With CCOC(=O)Nc1cccc(OC(=O)Nc2ccccc2)c1 the outcome [2] was “inactive”, the outcome [5] was “inactive” and the outcome [6] was “inactive”. The outcome [7] was “inactive”.

In the case of C[C@H]1O[C@@H](O[C@H]2[C@@H](O)C[C@H](O[C@H]3[C@@H](O)C[C@H](O[C@H]4CC[C@@]5(C)[C@H](CC[C@@H]6[C@@H]5CC[C@]5(C)[C@@H](C7=CC(=O)OC7)CC[C@]65O)C4)O[C@@H]3C)O[C@@H]2C)C[C@H](O)[C@@H]1O, the AC50 [1] is reported as 497 nM (active), the outcome [6] is reported as “inactive” and the outcome [7] is reported as “inactive”.

With O=Cc1cccc(Oc2ccccc2)c1 the outcome [1] was “inactive” and the outcome [7] was “inactive”.

For COc1cc2c(cc1OC)[C@@]13CCN4CC5=CCO[C@H]6CC(=O)N2[C@H]1[C@H]6[C@H]5C[C@H]43, the outcome [7] was “inactive”.

With CCCCC(CC)CO[N+](=O)[O-] (configuration not stated) the outcome [1] was “inactive” and the outcome [7] was “inactive”.

With COc1ccc(OC)c(C=O)c1 the outcome [8] was “inactive”, the outcome [2] was “inactive” and the outcome [5] was “inactive”. The outcome [7] was “inactive”.

With COc1cc(OC)nc(NC(=O)NS(=O)(=O)c2ncccc2C(=O)N(C)C)n1 the outcome [2] was “inactive” and the outcome [7] was “inactive”.

For O=[N+]([O-])c1ccc2c3c(cccc13)CC2, the outcome [2] was “inactive” and the outcome [7] was “inactive”.

For CC(C)C1CCC(Cc2ccc(Cl)cc2)C1(O)Cn1cncn1 (configuration not stated), the outcome [2] was “inactive”, the outcome [3] was “inactive” and the outcome [9] was “inactive”. For the same compound, the outcome [5] was “inactive” and the outcome [6] was “inactive”.
